# Laboratory results taken from the supplement of paper PMC10849652.
# About 8,800 targets were measured; listed, in parts, are those with a hit and a random draw of the rest. About 0.5% of all pairs of compound and target were hits. Unmarked numbers belong to inactive results.
# What was measured:
# Test in all cases: log2 fold change, soluble protein after heating vs DMSO (PISA); higher = thermal stabilisation; K562 lysate, 10 uM; active = over 0.2 and 3.5 SD of the protein, either way, in both replicates (recomputed)
# vemurafenib = compound: CCCS(=O)(=O)Nc1ccc(F)c(C(=O)c2c[nH]c3ncc(-c4ccc(Cl)cc4)cc23)c1F [vemurafenib]
# How it was run: (§1)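 Pellets of K562 cells were dounce-homogenised in PBS pH 7.4 with 1 mM MgCl2, and the crude extract was held at 1 mg/mL protein for a 30 min treatment with 10 μM compound. Aliquots were heated for 3 min over 48°C-58°C and pooled before NP-40 was added to 0.5% at 4°C. The supernatant from 21,000xg for 90 min was quantified by TMTpro 16plex LC-MS/MS with channel sums equalised. Values are reported from duplicates as log-two fold change in thermal stability relative to solvent controls.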
# [1] = compound: CCCS(=O)(=O)Nc1ccc(F)c(C(=O)c2c[nH]c3ncc(Cl)cc23)c1F
# How it was run: as §1
# barasertib = compound: CCN(CCCOc1ccc2c(Nc3cc(CC(=O)Nc4cccc(F)c4)[nH]n3)ncnc2c1)CCOP(=O)(O)O [barasertib]
# How it was run: as §1
# [2] = compound: CC[C@@H]1C(=O)N(C)c2cnc(Nc3ccc(C(=O)NC4CCN(C)CC4)cc3OC)nc2N1C1CCCC1
# How it was run: as §1
# volasertib = compound: CC[C@@H]1C(=O)N(C)c2cnc(Nc3ccc(C(=O)N[C@H]4CC[C@H](N5CCN(CC6CC6)CC5)CC4)cc3OC)nc2N1C(C)C [volasertib]
# How it was run: as §1
# [3] = compound: CCn1c(C(=O)N(C2CC2)C2CC2)cc2c3c(ncn3C)c(Nc3cc(C)n(C)n3)nc21
# How it was run: as §1
# [4] = compound: CCn1cc(-c2ccnc3[nH]c(-c4cccc(CN(C)C)c4)cc23)c(-c2ccc(NC(=O)N(C)C)cc2)n1
# How it was run: as §1
# [5] = compound: CN1CCC(CNc2ccc3ncc(-c4cccc(OC(F)(F)F)c4)n3n2)CC1
# How it was run: as §1
# saracatinib = compound: CN1CCN(CCOc2cc(OC3CCOCC3)c3c(Nc4c(Cl)ccc5c4OCO5)ncnc3c2)CC1 [saracatinib]
# How it was run: as §1
# sotrastaurin = compound: CN1CCN(c2nc(C3=C(c4c[nH]c5ccccc45)C(=O)NC3=O)c3ccccc3n2)CC1 [sotrastaurin]
# How it was run: as §1
# Chain of UniProt O15294 (O15294 whole entry, looked up): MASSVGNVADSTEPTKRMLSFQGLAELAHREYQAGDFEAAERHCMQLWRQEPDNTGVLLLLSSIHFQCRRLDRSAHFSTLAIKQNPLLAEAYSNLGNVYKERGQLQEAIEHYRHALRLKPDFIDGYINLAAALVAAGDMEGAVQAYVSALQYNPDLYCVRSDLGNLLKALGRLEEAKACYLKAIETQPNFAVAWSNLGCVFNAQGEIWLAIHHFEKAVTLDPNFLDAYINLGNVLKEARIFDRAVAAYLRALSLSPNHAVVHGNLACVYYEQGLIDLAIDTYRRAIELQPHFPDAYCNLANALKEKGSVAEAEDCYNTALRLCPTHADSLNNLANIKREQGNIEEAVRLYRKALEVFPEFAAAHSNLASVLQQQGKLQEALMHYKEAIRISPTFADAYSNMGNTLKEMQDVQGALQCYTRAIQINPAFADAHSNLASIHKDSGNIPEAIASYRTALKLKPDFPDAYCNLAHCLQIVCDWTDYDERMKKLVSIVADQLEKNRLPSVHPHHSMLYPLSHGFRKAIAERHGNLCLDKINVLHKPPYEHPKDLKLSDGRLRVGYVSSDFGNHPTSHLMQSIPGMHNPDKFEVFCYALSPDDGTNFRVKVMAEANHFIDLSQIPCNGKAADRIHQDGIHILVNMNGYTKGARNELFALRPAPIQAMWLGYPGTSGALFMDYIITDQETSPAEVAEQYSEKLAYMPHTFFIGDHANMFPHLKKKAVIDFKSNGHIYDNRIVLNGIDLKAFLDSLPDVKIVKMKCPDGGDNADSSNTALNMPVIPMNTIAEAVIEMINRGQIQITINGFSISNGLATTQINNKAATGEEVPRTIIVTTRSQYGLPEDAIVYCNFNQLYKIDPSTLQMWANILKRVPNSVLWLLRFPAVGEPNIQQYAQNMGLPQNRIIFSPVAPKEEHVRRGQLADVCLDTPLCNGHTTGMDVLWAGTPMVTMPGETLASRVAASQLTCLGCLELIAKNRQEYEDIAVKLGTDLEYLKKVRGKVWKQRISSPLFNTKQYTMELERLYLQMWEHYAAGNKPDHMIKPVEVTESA
# Chain of UniProt O96013 (O96013 whole entry, looked up): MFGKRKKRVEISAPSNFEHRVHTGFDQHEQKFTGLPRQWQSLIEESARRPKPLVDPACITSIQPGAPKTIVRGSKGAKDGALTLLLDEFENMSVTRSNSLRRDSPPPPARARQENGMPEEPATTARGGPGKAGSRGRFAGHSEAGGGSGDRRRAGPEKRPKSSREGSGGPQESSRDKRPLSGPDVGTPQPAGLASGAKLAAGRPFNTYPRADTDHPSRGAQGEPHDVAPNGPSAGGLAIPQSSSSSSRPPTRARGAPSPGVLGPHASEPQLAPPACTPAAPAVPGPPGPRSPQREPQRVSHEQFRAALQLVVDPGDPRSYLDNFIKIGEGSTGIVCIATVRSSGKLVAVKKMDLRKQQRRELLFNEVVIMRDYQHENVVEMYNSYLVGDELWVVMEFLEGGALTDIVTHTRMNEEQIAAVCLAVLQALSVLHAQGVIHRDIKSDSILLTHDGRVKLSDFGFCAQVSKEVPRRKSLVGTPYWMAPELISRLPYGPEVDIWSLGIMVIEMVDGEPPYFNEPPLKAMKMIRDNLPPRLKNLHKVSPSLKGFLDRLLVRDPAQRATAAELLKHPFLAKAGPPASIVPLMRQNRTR
# Chain of UniProt P53370 (P53370 whole entry, looked up): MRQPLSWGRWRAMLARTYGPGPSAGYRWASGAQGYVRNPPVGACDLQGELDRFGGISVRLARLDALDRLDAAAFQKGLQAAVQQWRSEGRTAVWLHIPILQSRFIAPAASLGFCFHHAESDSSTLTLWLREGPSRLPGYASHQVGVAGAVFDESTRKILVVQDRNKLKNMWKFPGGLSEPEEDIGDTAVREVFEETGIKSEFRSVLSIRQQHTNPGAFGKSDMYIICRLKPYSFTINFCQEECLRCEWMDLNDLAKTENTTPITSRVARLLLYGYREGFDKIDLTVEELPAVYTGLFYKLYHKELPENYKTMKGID
# Chain of UniProt Q8TAT6 (Q8TAT6 whole entry, looked up): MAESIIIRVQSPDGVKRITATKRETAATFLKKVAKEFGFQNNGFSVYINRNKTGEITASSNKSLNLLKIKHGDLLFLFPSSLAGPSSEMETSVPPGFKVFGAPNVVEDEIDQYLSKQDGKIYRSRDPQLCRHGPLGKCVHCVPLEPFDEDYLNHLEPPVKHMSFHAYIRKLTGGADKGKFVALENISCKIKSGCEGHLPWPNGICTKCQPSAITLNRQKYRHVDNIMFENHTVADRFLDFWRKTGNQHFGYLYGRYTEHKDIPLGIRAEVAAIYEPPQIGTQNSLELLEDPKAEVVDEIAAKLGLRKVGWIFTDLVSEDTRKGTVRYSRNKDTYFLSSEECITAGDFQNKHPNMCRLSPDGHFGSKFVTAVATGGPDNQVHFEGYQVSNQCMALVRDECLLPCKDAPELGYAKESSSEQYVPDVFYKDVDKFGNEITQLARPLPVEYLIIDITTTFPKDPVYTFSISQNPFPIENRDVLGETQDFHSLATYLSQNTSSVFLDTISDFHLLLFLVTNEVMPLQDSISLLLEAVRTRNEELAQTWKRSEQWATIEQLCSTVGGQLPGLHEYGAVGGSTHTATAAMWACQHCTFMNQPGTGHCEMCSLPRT
# Chain of UniProt Q9BXW6 (Q9BXW6 whole entry, looked up): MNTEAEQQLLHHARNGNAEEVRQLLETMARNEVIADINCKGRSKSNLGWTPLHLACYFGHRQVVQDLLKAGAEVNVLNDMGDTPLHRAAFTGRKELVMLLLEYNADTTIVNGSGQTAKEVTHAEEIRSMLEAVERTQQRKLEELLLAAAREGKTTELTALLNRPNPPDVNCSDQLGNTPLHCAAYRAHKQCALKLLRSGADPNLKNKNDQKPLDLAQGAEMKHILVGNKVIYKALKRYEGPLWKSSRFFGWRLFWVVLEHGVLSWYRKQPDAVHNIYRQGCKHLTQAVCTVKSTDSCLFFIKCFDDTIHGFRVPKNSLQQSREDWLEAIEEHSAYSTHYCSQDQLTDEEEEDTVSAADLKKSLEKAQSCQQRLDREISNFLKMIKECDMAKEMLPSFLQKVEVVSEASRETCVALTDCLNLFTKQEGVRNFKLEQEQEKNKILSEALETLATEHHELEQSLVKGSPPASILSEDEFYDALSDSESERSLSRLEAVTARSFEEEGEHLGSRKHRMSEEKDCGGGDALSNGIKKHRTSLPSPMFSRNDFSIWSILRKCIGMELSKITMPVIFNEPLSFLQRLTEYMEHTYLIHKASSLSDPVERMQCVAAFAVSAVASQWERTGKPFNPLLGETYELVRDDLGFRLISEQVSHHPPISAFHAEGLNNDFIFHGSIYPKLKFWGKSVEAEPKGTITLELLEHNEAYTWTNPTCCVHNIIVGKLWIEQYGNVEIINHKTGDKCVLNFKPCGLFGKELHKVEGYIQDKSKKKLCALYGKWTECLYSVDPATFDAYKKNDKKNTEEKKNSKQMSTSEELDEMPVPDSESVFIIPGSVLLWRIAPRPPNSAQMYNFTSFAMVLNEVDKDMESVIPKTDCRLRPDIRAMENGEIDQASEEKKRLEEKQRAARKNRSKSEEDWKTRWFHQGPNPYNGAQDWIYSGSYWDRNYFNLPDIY
# Chain of UniProt Q9UK39 (Q9UK39 whole entry, looked up): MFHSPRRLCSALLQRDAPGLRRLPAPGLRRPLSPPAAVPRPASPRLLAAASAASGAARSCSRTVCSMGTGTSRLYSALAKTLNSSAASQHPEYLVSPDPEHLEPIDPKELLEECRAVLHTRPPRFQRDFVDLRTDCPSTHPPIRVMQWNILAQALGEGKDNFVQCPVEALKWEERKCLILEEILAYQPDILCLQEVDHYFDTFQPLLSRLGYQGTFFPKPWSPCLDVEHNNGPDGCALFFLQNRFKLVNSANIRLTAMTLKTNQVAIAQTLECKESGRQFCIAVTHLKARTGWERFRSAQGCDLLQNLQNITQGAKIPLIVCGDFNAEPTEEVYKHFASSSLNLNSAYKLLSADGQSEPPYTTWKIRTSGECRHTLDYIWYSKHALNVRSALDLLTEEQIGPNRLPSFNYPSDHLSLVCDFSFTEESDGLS
# Chain of UniProt O60829 (O60829 whole entry, looked up): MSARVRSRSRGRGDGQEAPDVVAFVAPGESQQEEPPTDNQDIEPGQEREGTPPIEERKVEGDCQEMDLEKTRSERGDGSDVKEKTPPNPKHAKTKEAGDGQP
# Chain of UniProt Q9Y5A7 (Q9Y5A7 whole entry, looked up): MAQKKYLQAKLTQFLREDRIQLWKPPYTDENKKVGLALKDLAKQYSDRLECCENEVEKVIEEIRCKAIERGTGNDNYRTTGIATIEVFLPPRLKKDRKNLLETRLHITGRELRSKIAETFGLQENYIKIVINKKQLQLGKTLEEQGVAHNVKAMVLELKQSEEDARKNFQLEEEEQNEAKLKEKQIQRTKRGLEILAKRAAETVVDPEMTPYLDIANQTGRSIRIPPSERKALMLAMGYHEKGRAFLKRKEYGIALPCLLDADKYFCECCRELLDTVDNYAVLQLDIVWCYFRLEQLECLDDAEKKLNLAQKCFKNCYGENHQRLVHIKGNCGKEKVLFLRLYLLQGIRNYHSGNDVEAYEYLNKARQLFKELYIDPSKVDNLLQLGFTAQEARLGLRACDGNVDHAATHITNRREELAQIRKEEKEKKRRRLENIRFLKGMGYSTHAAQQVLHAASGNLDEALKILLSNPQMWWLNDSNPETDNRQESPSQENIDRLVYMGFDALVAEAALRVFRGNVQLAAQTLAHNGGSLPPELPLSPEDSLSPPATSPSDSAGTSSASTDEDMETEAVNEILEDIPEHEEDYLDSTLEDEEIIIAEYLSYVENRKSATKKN
# Chain of UniProt Q99417 (Q99417 whole entry, looked up): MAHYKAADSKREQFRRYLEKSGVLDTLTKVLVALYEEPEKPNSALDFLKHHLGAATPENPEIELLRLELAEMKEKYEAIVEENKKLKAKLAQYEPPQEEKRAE
# Chain of UniProt Q5JRK9 (Q5JRK9 whole entry, looked up): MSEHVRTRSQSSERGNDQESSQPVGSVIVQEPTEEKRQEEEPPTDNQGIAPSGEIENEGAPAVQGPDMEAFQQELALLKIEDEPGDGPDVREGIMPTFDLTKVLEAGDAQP
Target,log2 fold change (vemurafenib),log2 fold change [1],log2 fold change (barasertib),log2 fold change [2],log2 fold change (volasertib),log2 fold change [3],log2 fold change [4],log2 fold change [5],log2 fold change (saracatinib),log2 fold change (sotrastaurin)
MYO1D (UniProt O94832),0.073,0.018,0.05,0.006,-0.003,-0.002,-0.05,-0.035,-0.001,0.041
NUMB (UniProt P49757),0.001,0.001,0.028,0.06,-0.015,0.008,0.055,-0.061,0.024,-0.134
NFIC (UniProt P08651),-0.071,0.014,-0.106,0.101,-0.001,-0.01,-0.453 (active),0.055,0.049,-0.01
NUP188 (UniProt Q5SRE5),-0.006,-0.006,0.074,-0.067,-0.077,0.05,-0.031,-0.045,0.029,0.021
MYCBP (UniProt Q99417),-0.001,0,0.16,-0.003,0.044,-0.007,-0.589 (active),0.189,0.021,0.035
NSUN2 (UniProt Q08J23),0.028,0.004,-0.006,-0.032,0.004,0.037,0.081,-0.022,0.006,0.005
NPLOC4 isoform 2 (UniProt Q8TAT6),-0.011,0.025,-0.019,0.025,-0.011,-0.016,-0.066,0.007,0.004,-0.005
MTOR (UniProt P42345),0.026,0.015,0.052,-0.045,-0.044,-0.006,-0.04,-0.031,0.005,0.03
NPM3 (UniProt O75607),0.052,0.03,-0.065,0.058,-0.015,-0.007,-0.376 (active),0.158,-0.023,0.025
MRPL53 (UniProt Q96EL3),-0.006,-0.01,0.032,0.069,0.057,-0.017,0.013,-0.019,-0.003,-0.021
MTFP1 (UniProt Q9UDX5),-0.025,0.031,0.012,0.036,0.041,0.061,-0.421 (active),0.041,-0.042,0.004
NGLY1 (UniProt Q96IV0),0.015,0.01,0.043,-0.102,-0.034,0.002,0.09,-0.02,0.013,0.024
NUP210 (UniProt Q8TEM1),-0.009,0.048,0.072,-0.004,0.006,0.036,0.012,-0.015,0.029,-0.004
NELFA (UniProt Q9H3P2),0.015,0.02,-0.005,-0.016,-0.083,0.007,0.037,-0.037,-0.013,0.029
NFATC2 (UniProt Q13469),-0.029,0.032,0.011,0.03,-0.069,-0.006,0.011,-0.002,0.014,-0.016
MRPS18A isoform 2 (UniProt Q9NVS2),0.073,0.03,0.037,0.073,-0.019,-0.04,0.306 (active),-0.121,-0.042,0.036
OGT (UniProt O15294),0.012,0.015,0.031,-0.003,-0.058,0.036,-0.002,-0.021,0.011,0.018

Target,log2 fold change (vemurafenib),log2 fold change [1],log2 fold change (barasertib),log2 fold change [2],log2 fold change (volasertib),log2 fold change [3],log2 fold change [4],log2 fold change [5],log2 fold change (saracatinib),log2 fold change (sotrastaurin)
MYOM1 (UniProt P52179),0.015,-0.082,0.021,0.049,0.123,-0.356,-0.185,0.088,-0.086,-0.163
PAK4 (UniProt O96013),-0.016,-0.06,-0.005,-0.131,-0.134,0.259,0.02,0.3,-0.018,0.063
PAGE4 (UniProt O60829),,0.015,0.108,0.039,0.002,-0.042,0.476,-0.158,0.046,0.092
MUC5AC (UniProt P98088),,,,,,0,,,,
OSBPL1A (UniProt Q9BXW6),,0.028,0.007,,0.019,,-0.095,0.05,0.013,0.038
MYO10 (UniProt Q9HD67),0.483,,0.171,,,-0.185,1.26 (active),-0.381,,-0.287
NOCT (UniProt Q9UK39),,-0.04,,0,0.02,0.004,,,-0.103,-0.073
PAGE2B (UniProt Q5JRK9),0.008,-0.056,,-0.027,-0.013,-0.008,-0.034,-0.239,0.176,0.05
NUCB2 (UniProt P80303),0.01,-0.009,-0.004,0.052,0.022,-0.008,0.338 (active),-0.084,0.015,-0.026
NUDT5 (UniProt C9JYY9),,,,0.036,,,,,,
NUB1 (UniProt H7C5N1),,,,,,0.312,,,,
MYBL2 (UniProt P10244),-0.07,,,0.013,,0.069,0.217,-0.296,0.057,0.043
NUDT6 (UniProt P53370),0.022,,,0.091,,-0.085,,,0.05,-0.033
MTHFD1 (UniProt V9GZ32),,0.008,,,-0.145,,,,,
NUB1 (UniProt Q9Y5A7),-0.007,0.011,0.028,-0.052,-0.056,0,0.008,-0.048,-0.009,0.021
NMT1 (UniProt P30419),0.024,0.016,-0.025,0.014,-0.002,0.01,-0.04,0.001,0.003,0.025
